For 83 compounds, growth inhibition results are on record in PubChem BioAssay AID710 (SRMLSC, 2007).

The structures appear in SMILES notation. Out of some 98,000 compounds screened, about 150 (0.15%) were called active.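 How the source made its calls: active means growth inhibition above about 50% at one test dose (limit read from the data); inactive means the rest.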 What follows is part of a selection rich in actives, with near analogues and random picks from the rest.

This assay is described as follows: antibacterial activity against E. coli BW25113 – strain BW25113, expanded library, OD600, primary screen (AID 710).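 Further: growth measured after 20 h incubation at 37 °C.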 The conditions noted are these: OD600 absorbance, at 100 µM, active compounds read high.
Turning to `OC(COc1ccc2c(c1)CCC2)CN1CCN(c2cccc(Cl)c2)CC1` (stereo not drawn), the growth inhibition was 0% (inactive).
In the case of `CCOc1ccc(C(O)Cn2c(=N)n(CCN3CCCCC3)c3ccccc32)cc1` (stereo not drawn) it was -1% (inactive); in that of `COc1ccc(NC(=O)CSc2nc(NS(=O)(=O)c3ccc(C)cc3)cc(=O)[nH]2)cc1`, -5% (inactive).
Under `CC(=O)N1CCN(C(=O)Nc2cccc(C(F)(F)F)c2)CC1` stands 17% (inactive); under `CCCCNC(=O)C1CCCN(S(=O)(=O)c2ccc(S(=O)(=O)NCC(C)C)cc2)C1` (stereo not drawn), -1% (inactive).
In the case of `COC(=O)c1ccccc1Oc1c(F)c(F)nc(N2CCOCC2)c1F` it was 7% (inactive).
As for `COc1ccc(/C(N)=N/OC(=O)Oc2ccccc2)cc1`, the growth inhibition was -14% (inactive).
For `O=c1c2ccccc2c(-c2ccc(Br)cc2)nn1Cc1ccccc1`, the growth inhibition was -14% (inactive).
Under `COC(=O)COc1ccc(S(=O)(=O)Nc2ccc(NC(C)=O)cc2)cc1` stands 0% (inactive); under `CCOc1ccc(S(=O)(=O)Nc2ccc(S(=O)(=O)Nc3cc(OC)ccc3OC)cc2)cc1`, -6% (inactive); under `CSC1=N/C(=C\c2ccc3c(c2)OCO3)C(=O)S1`, -11% (inactive).
In the case of `S=C1SCN(CCN2CCOCC2)CN1Cc1ccccc1` it was 50% (active).
In the case of `O=C(CC12CC3CC(CC(C3)C1)C2)Nc1ccc2c(c1)COC2=O` it was -1% (inactive); in that of `COc1ccccc1N(C)S(=O)(=O)c1ccc(C(=O)N2CCC(C(N)=O)CC2)cc1`, 3% (inactive).
Turning to `COC(=O)C1=C(Nc2ccc(OC)cc2)C=C(C)C(C(=O)OC)C1c1ccc(C)cc1` (stereo not drawn), the growth inhibition was -13% (inactive).
Take `O=C(NC1(C(F)(F)F)NC(=O)N(Cc2cccnc2)C1=O)c1ccccc1Cl` (stereo not drawn): the growth inhibition is -1% (inactive).
Consider `O=C(NCC1CCCO1)/C(=C\c1ccco1)NC(=O)c1ccccc1` (stereo not drawn), for which the growth inhibition was -5% (inactive).
Take `CCC(=O)Nc1ccc(S(=O)(=O)NCC2CCCO2)cc1` (stereo not drawn): the growth inhibition is 3% (inactive).
Under `CCc1cc(C(c2ccccc2OC)N2CCOCC2)c(NC(=O)c2ccccc2)s1` (stereo not drawn) stands -3% (inactive); under `COC(=O)c1ccc(CSc2nc3cc(Cl)ccc3o2)cc1`, -5% (inactive); under `N#Cc1ccc(-c2ccc(Cl)cc2)nc1Oc1ccc(F)cc1`, -7% (inactive).
As for `CC12c3ccccc3C(c3ccccc31)C1C(=O)N(Cc3cccnc3)C(=O)C12` (stereo not drawn), the growth inhibition was -1% (inactive).
Take `COc1cccc(N(CC(=O)NCCSc2ccccn2)S(C)(=O)=O)c1`: the growth inhibition was -2% (inactive).
In the case of `O=C(/C=C/NNC(=O)c1cccc(Br)c1)c1ccccc1` it was -3% (inactive); in that of `O=C(N/N=C/C=C/c1ccccc1)C1CC1(c1ccccc1)c1ccccc1` (stereo not drawn), -15% (inactive); in that of `CCOc1ccccc1C(=O)NCCCn1ccnc1`, 10% (inactive).
In the case of `CCOCCOCCC(C(=O)O)P(=O)(c1ccccc1)c1ccccc1` (stereo not drawn) it was 7% (inactive).
Turning to `CCOC(=O)c1nc(C)n(-c2ccc(Cl)cc2Cl)n1`, the growth inhibition is 8% (inactive).
Turning to `Cc1cccc(NC(=O)/C(=C\c2ccco2)NC(=O)c2ccccc2)c1`, the growth inhibition was -2% (inactive).
Under `Cc1ccc(NC(=S)NC2CCCC2)cc1` stands 10% (inactive).
Take `Cc1ccc(-n2nc3ccc(NC(=O)/C=C/c4ccco4)cc3n2)cc1C`: the growth inhibition is -1% (inactive).
Under `O=C(CCN1c2ccccc2Sc2ccccc21)Nc1ccccc1` stands -21% (inactive).
For `CCNc1nc(N)nc(-c2cc(Cl)ccc2OC)n1`, the growth inhibition is 4% (inactive).
Turning to `Cn1c(-c2sc3cc(C(F)(F)F)cnc3c2-c2ccccc2)n[nH]c1=S`, the growth inhibition was -2% (inactive).
Regarding `Cc1ccc(C)c(N2C(=O)CS/C2=N\NC(=O)c2ccccc2Cl)c1`, the growth inhibition is 1% (inactive).
In the case of `CCOC(=O)c1cc2c(ccn2C)n1CC(=O)N1CCC(C)CC1` it was -6% (inactive); in that of `CN(Cc1nc2ccccc2c(=O)[nH]1)Cc1cc(=O)oc2ccc3ccccc3c12`, -4% (inactive); in that of `CCc1nnc(NC(=O)CCC(=O)NCc2ccccc2OC)s1`, -2% (inactive).
`O=C1/C(=C/c2cccs2)CCc2ccccc21`: the growth inhibition was 7% (inactive).
In the case of `Nc1c(-c2ccc(F)cc2)cnn1C1CCS(=O)(=O)C1` (stereo not drawn) it was 15% (inactive).
In the case of `CCOC(=O)CN(Cc1ccc(OC)c(OC)c1)S(=O)(=O)c1ccc(OC)cc1` it was 0% (inactive).
Turning to `Cc1ccccc1OC/C(O)=C(\C#N)c1nc2ccccc2[nH]1`, the growth inhibition is -10% (inactive).
Under `CSc1ccccc1NC(=O)c1cc(C2CC2)on1` stands 6% (inactive).
For `COc1ccc(-n2nc(C(=O)NCC(=O)Nc3cccc(C)n3)c3ccccc3c2=O)cc1`, the growth inhibition is -15% (inactive).
In the case of `C=CCn1c(-c2ccc3[nH]c(C)c(C)c3c2)n[nH]c1=S` it was 2% (inactive); in that of `CCN(CC)S(=O)(=O)c1ccc(N(C)Cc2ccc(C(F)(F)F)cc2)nc1`, -2% (inactive); in that of `Cc1cc(C)c2c(-n3cccc3)c(C(=O)NNS(=O)(=O)c3ccc(F)cc3)sc2n1`, 16% (inactive).
Under `S=c1[nH]nc(-c2ccc(Cl)cc2)n1CC1CCCO1` (stereo not drawn) stands 2% (inactive); under `O=C(c1ccccc1)C(Cn1cncn1)C(Sc1ccccc1)c1ccccc1` (stereo not drawn), -9% (inactive); under `CC(C)(C)Cc1nnc(NC(=O)c2cc(-c3ccccc3)nc3ccccc23)s1`, -12% (inactive).
In the case of `O=C(CSc1nnc(-c2cccs2)n1Cc1ccccc1)N1CCc2ccccc2C1` it was -18% (inactive); in that of `CC(CN1CCOCC1)c1ccccc1` (stereo not drawn), 4% (inactive).
For the compound `CCOc1ccc(C(=O)NC(C(=O)NCc2ccccn2)C(C)C)cc1` (stereo not drawn), the growth inhibition was -6% (inactive).
In the case of `O=[N+]([O-])c1ccccc1OCCCCN1CCCCC1` it was 8% (inactive); in that of `CN=C1S/C(=C\c2ccc(Sc3ccc(Cl)cc3)o2)C(=O)N1C`, -20% (inactive); in that of `O=C(NCc1cccnc1)c1cccnc1Sc1ccc(Cl)cc1`, 10% (inactive).
Regarding `CN(C)C(=O)c1cc(Br)ccc1Cl`, the growth inhibition is 2% (inactive).
Under `Cc1ccc(NC(=S)NC(=O)c2ccc(-c3ccccc3)cc2)c(C)c1` stands -9% (inactive); under `Clc1ccc(-c2nnc(-c3ccccc3)nc2N2CCSCC2)cc1`, -24% (inactive).
Under `COc1cc(/C=C2\SC(=S)N(Nc3ncc(C(F)(F)F)cc3Cl)C2=O)cc(OC)c1OC` stands -7% (inactive); under `CC1CC(C)CN(C/C=C/c2ccccc2[N+](=O)[O-])C1` (stereo not drawn), -1% (inactive).
In the case of `CCOc1ccc(OCC)c(-c2c(=O)n(OCc3ccc(Cl)cc3)c3ccccc3[n+]2[O-])c1`, the growth inhibition was -15% (inactive).
Under `COc1ccc(C(=O)Nc2ccc(F)cc2F)cc1` stands 10% (inactive); under `COc1cc(CNCc2cccs2)cc(Br)c1OC`, 5% (inactive).
Under `CSCCC(C(=O)NC1=NCCS1)N1C(=O)c2ccccc2C1=O` (stereo not drawn) stands -1% (inactive); under `COC(=O)[C@@H](NC(=O)Nc1cc(Cl)ccc1C)C(C)C`, 2% (inactive); under `COc1ccc(/C=C2\CCCC3C2=NN(C(=O)c2scnc2C)C3c2ccc(OC)cc2)cc1` (stereo not drawn), -16% (inactive).
Under `CC(C)(C)c1ccc(OC2=CS(=O)(=O)c3ccccc32)cc1` stands -3% (inactive); under `CCCNC(=O)c1c(N)n(-c2ccc(S(N)(=O)=O)cc2)c2nc3ccccc3nc12`, -1% (inactive).
With `CSc1ccc(C#N)cc1NC(=O)c1cccc(Cl)c1`, the growth inhibition is -8% (inactive).
Under `Cc1cc(C)cc(OCC(=O)Nc2nc3ccc([N+](=O)[O-])cc3s2)c1` stands -14% (inactive).
As for `COc1ccc([N+](=O)[O-])cc1C1NN=C(c2cccc3ccccc23)S1` (stereo not drawn), the growth inhibition is 3% (inactive).
In the case of `N#C/C(=C(/O)COc1cccc2ccccc12)c1nc2ccccc2[nH]1` it was -8% (inactive).
Under `O/N=C1\CC2(Cc3nonc31)OCCO2` stands -4% (inactive); under `O=C(CC(O)(C(F)(F)F)C(F)(F)F)Nc1ccc(Cl)c(Cl)c1`, 88% (active); under `Cc1ccn(C(CC(=O)c2ccc(Br)cc2)C(=O)O)n1` (stereo not drawn), 8% (inactive).
Under `Cn1ncc(Br)c1C(=O)NCc1cccs1` stands 5% (inactive); under `CC(C)c1ccc(C(=O)NCCCc2ccccc2)cc1`, 1% (inactive); under `CCn1c(Cc2cccs2)nnc1SCC(=O)c1ccc(C)cc1`, -2% (inactive).
For the compound `CC(Sc1nnc(Cc2ccc([N+](=O)[O-])cc2)o1)C(N)=O` (stereo not drawn), the growth inhibition was 2% (inactive).
Consider `Cc1nnc(SCC(=O)NC2CCCC2)s1`, for which the growth inhibition is -2% (inactive).
In the case of `N/C(=N\OC(=O)Nc1ccc(Cl)c(Cl)c1)c1ncc(C(F)(F)F)cc1Cl`, the growth inhibition is 8% (inactive).
Under `CCCCNc1ccc(C(=O)Nc2cccc(C)n2)cc1[N+](=O)[O-]` stands 4% (inactive).
